According to PubChem BioAssay:
Several values for one entry are separate records, joined by “and”; a condition that tells them apart may be missing. Equal values may be shown once. Results filed as inconclusive are left out. Where a structure was tested more than once in an assay, its records may differ in their call. Activity calls are given as the source filed them.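 The calls were made as follows, unless noted: active = normalized viability below 100% at a tested concentration; inactive = the rest.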

Columns and labels:
[1] = viability loss in pontine glioma line – cell-based, SU-DIPG-XVII, MIPE5.0, CellTiter-Glo, qHTS, dose response (AID 1347060; cut-off not given, nearly all actives have AC50 up to about 26 µM;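 as to AC50: cells exposed to compound for 48 hours before viability readout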); conditions: CellTiter-Glo ATP luminescence
[2] = viability loss in pontine glioma line – cell-based, SU-DIPG-XIII, MIPE4.0, CellTiter-Glo, qHTS, dose response (AID 1347061; cut-off not given, nearly all actives have AC50 up to about 37 µM;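 also: cells exposed to compound for 48 hours before readout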); conditions: CellTiter-Glo ATP luminescence
[3] = viability loss in pontine glioma line – cell-based, JHH-DIPG-1, MIPE4.0, CellTiter-Glo, qHTS, dose response (AID 1347062; cut-off not given, nearly all actives have AC50 up to about 27 µM;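 as to AC50: cells exposed to compound for two days before readout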); conditions: JHH-DIPG-1 viability, CellTiter-Glo ATP luminescence
[4] = viability loss in pontine glioma line – cell-based, SU-DIPG-IV, MIPE4.0, CellTiter-Glo, qHTS, dose response (AID 1347063; cut-off not given, nearly all actives have AC50 up to about 30 µM;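 also: compound exposure lasted 48 hours before the viability readout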); conditions: CellTiter-Glo ATP luminescence
[5] = viability loss in pontine glioma line – cell-based, SU-DIPG-XIII, MIPE5.0, CellTiter-Glo, qHTS, dose response (AID 1347064; cut-off not given, nearly all actives have AC50 up to about 23 µM;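 as to AC50: cells exposed to compound for 48 hours before the viability read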); conditions: CellTiter-Glo ATP luminescence
[6] = viability loss in pontine glioma line – cell-based, SU-DIPG-XXV, MIPE5.0, CellTiter-Glo, qHTS, dose response (AID 1347065; cut-off not given, nearly all actives have AC50 up to about 26 µM;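 also: cells exposed to compound for 48 hours before ATP readout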); conditions: CellTiter-Glo ATP luminescence
[7] = growth inhibition of DIPG cells – cell-based, MIPE4.0 library, CellTiter-Glo luminescence, qHTS (AID 1347066; cut-off not given, nearly all actives have AC50 up to about 30 µM;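 also: cells exposed to compound for 48 hours before readout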); conditions: SU-DIPG-VI viability, CellTiter-Glo ATP luminescence
[8] = JHH-DIPG-1 glioma cell viability, MIPE5.0 library, CellTiter-Glo luminescence, qHTS (AID 1347067; cut-off not given, nearly all actives have AC50 up to about 26 µM;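 also: cells exposed to compound for 48 hours before readout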); conditions: JHH-DIPG-1 glioma viability, CellTiter-Glo ATP luminescence
[9] = viability loss with induced miR-34 in A549 – imaging, A549 dox-inducible miR-34, nuclei and caspase counts, primary screen (AID 1347080;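 active = compounds whose cell count with miR-34 switched on is under 0.7 times the count with it off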); conditions: A549 miR-34 inducible, Hoechst nuclei count, 48 h
[10] = compounds altering HSF1 focus formation in cells – imaging, Selleck Cancer Library (AID 1347162; in the data active = plate-normalised HSF1 focus index below about 0.46); conditions: human cells, HSF1 nuclear foci imaging, at 10 µM; SSMD: measured here: HSF1 foci SSMD mean; cell count: measured here: cell number; plate-normalised HSF1 focus index: stronger effect = lower value
[11] = MELAS cybrid and Rieske KO viability enhancers – cell-based, MELAS cybrids, Rieske KO mouse fibroblasts, CellTiter-Glo, primary screen (AID 1508586;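 active = mean z-score across replicates of 1.96 or higher in either the MELAS or the Rieske mutant cell line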;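 also: z relative to plate mean and SD of compound and empty wells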); conditions: low glucose
[12] = drug combination growth inhibition, ovarian cancer – cell-based, oncology-focused library, rucaparib conditional, profiling panel (AID 1508598); conditions: patient-derived ovarian cancer cells, CellTiter-Glo viability, 144 h, stronger effect = lower value
[13] = growth inhibition of DIPG cells – cell-based, MIPE5.0 library, qHTS (AID 1347068; cut-off not given, nearly all actives have IC50 up to about 30 µM); conditions: SU-DIPG-XXV viability
[14] = stronger effect = lower value, cell number ratio, induced over uninduced
[15] = measured here: relative caspase fold change +Dox/-Dox
[16] = measured here: total cells with miR-34 induction, stronger effect = lower value
[17] = measured here: total cells without miR-34 induction
[18] = MELAS cybrid survival, CellTiter-Glo 48 h, stronger effect = higher value
[19] = Rieske KO mouse fibroblast survival, CellTiter-Glo 72 h

CCCNC(=O)[C@H]1O[C@@H]1C(=O)N[C@H](C(=O)N1CCC[C@H]1C(=O)OC)C(C)CC (stereo not given in full)
inactive: fold change [9, 14] 0.991
4230: cell count [9, 17]
active: AC50 [1] 16.6 µM | AC50 [2] 16.6 µM | AC50 [3] 16.6 µM | AC50 [4] 16.6 µM | AC50 [5] 11.8 µM | AC50 [6] 13.2 µM | AC50 [7] 10.5 µM | AC50 [8] 11.8 µM
1.21: fold change [9, 15]
4190: cell count [9, 16]

CN1CCN(c2ccc3nc(-c4c(N)c5c(F)cccc5[nH]c4=O)[nH]c3c2)CC1
472 and 732: cell count [9, 17]
5510: cell count [10]
744 and 794: cell count [9, 16]
0.308 and 0.757: fold change [9, 15]
inactive: fold change [9, 14] 1.57 and 1.08 | plate-normalised HSF1 focus index [10] 0.516 | viability ([12]; at 0.000305 µM, OCI-C5x cells, with rucaparib 10 µM, 100% = cells with rucaparib alone) 112% | viability ([12]; at 0.000305 µM, OCI-C5x cells, without rucaparib) 107% | viability ([12]; at 0.000305 µM, OCI-P5x cells, with rucaparib 20 µM, 100% = cells with rucaparib alone) 123% | viability ([12]; at 0.000305 µM, OCI-P5x cells, without rucaparib) 105% | viability ([12]; at 0.00122 µM, OCI-C5x cells, with rucaparib 10 µM, 100% = cells with rucaparib alone) 111% | viability ([12]; at 0.00122 µM, OCI-C5x cells, without rucaparib) 104% | viability ([12]; at 0.00122 µM, OCI-P5x cells, with rucaparib 20 µM, 100% = cells with rucaparib alone) 118% | viability ([12]; at 0.00122 µM, OCI-P5x cells, without rucaparib) 107% | viability ([12]; at 0.00488 µM, OCI-C5x cells, with rucaparib 10 µM, 100% = cells with rucaparib alone) 121% | viability ([12]; at 0.00488 µM, OCI-C5x cells, without rucaparib) 115% | viability ([12]; at 0.00488 µM, OCI-P5x cells, with rucaparib 20 µM, 100% = cells with rucaparib alone) 136% | viability ([12]; at 0.00488 µM, OCI-P5x cells, without rucaparib) 109% | viability ([12]; at 0.0195 µM, OCI-C5x cells, with rucaparib 10 µM, 100% = cells with rucaparib alone) 104% | viability ([12]; at 0.0195 µM, OCI-C5x cells, without rucaparib) 112% | viability ([12]; at 0.0781 µM, OCI-C5x cells, with rucaparib 10 µM, 100% = cells with rucaparib alone) 118% | viability ([12]; at 0.0781 µM, OCI-C5x cells, without rucaparib) 143% | viability ([12]; at 0.0781 µM, OCI-P5x cells, with rucaparib 20 µM, 100% = cells with rucaparib alone) 133% | viability ([12]; at 0.0781 µM, OCI-P5x cells, without rucaparib) 107% | viability ([12]; at 0.313 µM, OCI-C5x cells, with rucaparib 10 µM, 100% = cells with rucaparib alone) 125% | viability ([12]; at 0.313 µM, OCI-C5x cells, without rucaparib) 119% | viability ([12]; at 0.313 µM, OCI-P5x cells, with rucaparib 20 µM, 100% = cells with rucaparib alone) 129% | viability ([12]; at 0.313 µM, OCI-P5x cells, without rucaparib) 104% | viability ([12]; at 1.25 µM, OCI-C5x cells, with rucaparib 10 µM, 100% = cells with rucaparib alone) 148% | viability ([12]; at 1.25 µM, OCI-C5x cells, without rucaparib) 127% | viability ([12]; at 1.25 µM, OCI-P5x cells, with rucaparib 20 µM, 100% = cells with rucaparib alone) 123%
-9.43: SSMD [10]
3.68 (active) and -0.215 (inactive): z-score [11, 18]
active: AC50 [1] 0.525 µM | AC50 [2] 2.96 µM | AC50 [3] 26.4 µM | AC50 [4] 23.5 µM | AC50 [5] 1.05 µM | AC50 [6] 0.468 µM | AC50 [7] 20.9 µM | AC50 [8] 11.8 µM | viability ([12]; at 0.0195 µM, OCI-P5x cells, with rucaparib 20 µM, 100% = cells with rucaparib alone) 99.7% | viability ([12]; at 0.0195 µM, OCI-P5x cells, without rucaparib) 76.1% | viability ([12]; at 1.25 µM, OCI-P5x cells, without rucaparib) 90.6% | viability ([12]; at 5 µM, OCI-C5x cells, with rucaparib 10 µM, 100% = cells with rucaparib alone) 3.71% | viability ([12]; at 5 µM, OCI-C5x cells, without rucaparib) 73% | viability ([12]; at 5 µM, OCI-P5x cells, with rucaparib 20 µM, 100% = cells with rucaparib alone) 42.5% | viability ([12]; at 5 µM, OCI-P5x cells, without rucaparib) 50%
-0.494 and -0.354: z-score [11, 19]

O=C1c2cccc(O)c2C(=O)c2c(O)cc(CO)cc21
inactive: outcome [1] | outcome [2] | outcome [3] | outcome [4] | outcome [5] | outcome [6] | outcome [8] | outcome [13] | fold change [9, 14] 0.954 | z-score [11, 18] -0.27
0.691: fold change [9, 15]
8280: cell count [9, 17]
7900: cell count [9, 16]
0.836: z-score [11, 19]
